Experimental data as given in PubChem BioAssay (NCI).
About 79,000 compounds went through this panel and 15% of them were active in at least one assay; those are over-represented in the sample as a whole. Active and inactive are the calls of the source. No stated cut-off is given here; in the data, active means growth inhibition above about 70%; inactive means the rest.

Columns and labels:
[1] = NCI Yeast Anticancer Drug Screen. Data for the rad50 strain (AID 155);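 further: 0% = growth of vehicle-only cultures of the same strain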; settings: S. cerevisiae rad50 strain growth inhibition, active compounds read high
Summary of the method: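 Growth of the mutant yeast was measured after compound exposure and referenced to vehicle-treated cultures.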

[2] = NCI Yeast Anticancer Drug Screen. Data for the mec2-1 strain (AID 157); settings: S. cerevisiae mec2-1 strain, active compounds read high
Summary of the method: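 Strain: mec2-1 (DNA repair/cell cycle alteration). Compound exposure, then growth measured; inhibition expressed relative to vehicle.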

[3] = NCI Yeast Anticancer Drug Screen. Data for the sgs1 mgt1 strain (AID 161);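 further: 0% = growth of cultures given vehicle only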; settings: S. cerevisiae sgs1 mgt1 strain, active compounds read high
Summary of the method: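 Test agents were incubated with a DNA-repair-mutant yeast strain. Growth was then read and compared against vehicle-treated controls.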

[4] = NCI Yeast Anticancer Drug Screen. Data for the cln2 rad14 strain (AID 165);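 further: 0% = growth equal to vehicle treated cultures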; settings: S. cerevisiae cln2 rad14 strain, active compounds read high
Summary of the method: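 Compounds are applied to the cln2 rad14 yeast strain, and growth is then compared with that of vehicle-treated cultures to give inhibition.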

[5] = NCI Yeast Anticancer Drug Screen. Data for the bub3 strain (AID 167); settings: S. cerevisiae bub3 mutant strain, active compounds read high
Summary of the method: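 Whole-cell yeast assay. The mutant strain was incubated with compounds, and growth inhibition was determined by comparison with vehicle-treated cells.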

[6] = NCI Yeast Anticancer Drug Screen. Data for the mlh1 rad18 strain (AID 175); settings: S. cerevisiae mlh1 rad18 strain growth inhibition, active compounds read high
Summary of the method: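 Read-out is yeast growth inhibition, calculated against vehicle-only controls. The compound was applied to a strain engineered with DNA damage repair alterations.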

[7] = at 5.0 µM (retest, dose inferred, filed as 0.5)
[8] = at 50.0 µM (retest, dose inferred, filed as 5.0)

Measured: growth inhibition

N[C@H](C(=O)O)[C@@H]1CC(Cl)=NO1
active: [1]; [8] 97% | [1]; at 50.0 µM 83.7% | [2]; [7] 98% | [2]; [8] 96% | [2]; at 50.0 µM 89.8% | [3]; [8] 96% | [3]; at 50.0 µM 84.5% | [4]; [8] 96% | [4]; at 50.0 µM 85.2% | [5]; [8] 97% | [5]; at 50.0 µM 88.5% | [6]; [7] 86% | [6]; [8] 97% | [6]; at 50.0 µM 84.8%
inactive: [1]; [7] 63% | [3]; [7] 59% | [4]; [7] 68% | [5]; [7] 68%

NC(=Nc1cc2ccccc2c2ccccc12)/N=C(/N)Nc1cc2ccccc2c2ccccc12
active: [1]; [7] 99% | [1]; [8] 97% | [2]; [7] 100% | [2]; [8] 99% | [3]; [7] 99% | [3]; [8] 98% | [4]; [7] 99% | [4]; [8] 98% | [5]; [7] 99% | [5]; [8] 98% | [6]; [7] 99% | [6]; [8] 98%
inactive: [1]; at 50.0 µM 60.6% | [2]; at 50.0 µM 56.2% | [3]; at 50.0 µM 51.1% | [4]; at 50.0 µM 50.8% | [5]; at 50.0 µM 60% | [6]; at 50.0 µM 51.7%

CC(=O)c1c(CO[N+](=O)[O-])n([O-])c2ccccc2[n+]1=O
inactive: [1]; [7] 11% | [1]; [8] 60% | [1]; at 50.0 µM 69.4% | [2]; [7] 7% | [2]; [8] 20% | [2]; at 50.0 µM 13.6% | [3]; [7] 13% | [3]; [8] 40% | [3]; at 50.0 µM 42.5% | [4]; [7] -1% | [4]; [8] 17% | [4]; at 50.0 µM 22% | [5]; [7] -1% | [5]; [8] -4% | [5]; at 50.0 µM 15.7% | [6]; [7] 1% | [6]; [8] 33% | [6]; at 50.0 µM 45.9%

O=C(O)C1C(C(=O)O)C23CC2(C(=O)O)C2(C(=O)O)CCC3=C3CCCC312 (configuration not stated)
active: [1]; [8] 100% | [2]; [8] 99% | [3]; [8] 100% | [4]; [8] 99% | [5]; [8] 99% | [5]; at 50.0 µM 85.3% | [6]; [8] 100%
inactive: [1]; [7] 3% | [1]; at 50.0 µM 51.3% | [2]; [7] -1% | [2]; at 50.0 µM 55% | [3]; [7] -7% | [3]; at 50.0 µM 47.8% | [4]; [7] -21% | [4]; at 50.0 µM 19.4% | [5]; [7] 5% | [6]; [7] -3% | [6]; at 50.0 µM 67.8%

CCOC(=O)C(NC(=O)C(CO)n1c(-c2ccccc2)c(-c2ccccc2)oc1=O)C(=O)OCC (configuration not stated)
inactive: [1]; [7] 7% | [1]; [8] 42% | [1]; at 50.0 µM 43.6% | [2]; [7] 2% | [2]; [8] 19% | [2]; at 50.0 µM 26.4% | [3]; [7] -2% | [3]; [8] 35% | [3]; at 50.0 µM 41.5% | [4]; [7] -1% | [4]; [8] 51% | [4]; at 50.0 µM -1.9% | [5]; [7] 1% | [5]; [8] 51% | [5]; at 50.0 µM 22.2% | [6]; [7] 1% | [6]; [8] 20% | [6]; at 50.0 µM 53.1%

CCCCCC(CCCCC)C(=O)O
active: [1]; at 50.0 µM 78.6% | [2]; at 50.0 µM 70.2% | [3]; at 50.0 µM 72% | [4]; at 50.0 µM 78% | [6]; at 50.0 µM 79.5%
inactive: [1]; [7] 0% | [1]; [8] 63% | [2]; [7] -7% | [2]; [8] 52% | [3]; [7] -20% | [3]; [8] 48% | [4]; [7] -11% | [4]; [8] 50% | [5]; [7] -5% | [5]; [8] 29% | [5]; at 50.0 µM 66.2% | [6]; [7] -1% | [6]; [8] 60%

NCCSC1(O)C(=O)c2ccccc2-c2ccccc21 (configuration not stated)
inactive: [1]; [7] 6% | [3]; [7] 32% | [4]; [7] -14% | [6]; [7] 57%
active: [1]; [8] 98% | [1]; at 50.0 µM 98.8% | [2]; [7] 84% | [2]; [8] 99% | [2]; at 50.0 µM 98.2% | [3]; [8] 99% | [3]; at 50.0 µM 99.1% | [4]; [8] 99% | [4]; at 50.0 µM 96.2% | [5]; [7] 79% | [5]; [8] 99% | [5]; at 50.0 µM 97.8% | [6]; [8] 99% | [6]; at 50.0 µM 98.8%

CC1CN(CC(O)c2ccc(Br)cc2)CC(C)O1 (configuration not stated)
inactive: [1]; [7] 13% | [1]; [8] 30% | [1]; at 50.0 µM 58.5% | [2]; [7] 6% | [2]; [8] 28% | [2]; at 50.0 µM 34.2% | [3]; [7] 8% | [3]; [8] 56% | [3]; at 50.0 µM 66.5% | [4]; [7] 8% | [4]; [8] 46% | [4]; at 50.0 µM 68.7% | [5]; [7] 12% | [5]; [8] 48% | [5]; at 50.0 µM 54.6% | [6]; [7] 29% | [6]; [8] 61% | [6]; at 50.0 µM 41.8%

CC(=O)c1ccc(Br)cc1NC1=CC(=O)c2ncccc2C1=O
active: [1]; [7] 95% | [1]; [8] 95% | [1]; at 50.0 µM 86.7% | [2]; [7] 88% | [2]; [8] 94% | [2]; at 50.0 µM 91.2% | [3]; [7] 81% | [3]; [8] 96% | [3]; at 50.0 µM 88.8% | [4]; [7] 77% | [4]; [8] 90% | [4]; at 50.0 µM 88.3% | [5]; [7] 83% | [5]; [8] 95% | [5]; at 50.0 µM 89.7% | [6]; [7] 87% | [6]; [8] 95% | [6]; at 50.0 µM 87.3%
